This is part of a sample that, as a whole, favours compounds with a hit. Of some 79,000 tested, about 15% had one in any assay. Unmarked numbers belong to inactive results. Active and inactive are the calls of the source. No stated cut-off is given here; in the data, active means growth inhibition above about 70%; inactive means the rest. Where a SMILES comes first, the peptide text is derived from it. [ ]: non-standard residue; d: D form. Abu = CC[CH](N)C(=O)O
Columns and labels:
[1] = NCI Yeast Anticancer Drug Screen. Data for the rad50 strain (AID 155);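 further: 0% = growth of vehicle-only cultures of the same strain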; settings: S. cerevisiae rad50 strain growth inhibition; at 50.0 µM; hits give high values
Procedure, shortened: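 Compounds were tested on a yeast strain with an engineered DNA damage repair alteration; the reported value is growth inhibition normalised to vehicle treatment.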

[2] = NCI Yeast Anticancer Drug Screen. Data for the mec2-1 strain (AID 157); settings: S. cerevisiae mec2-1 strain, at 50.0 µM, hits give high values
Procedure, shortened: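 Mutant yeast (mec2-1) grown with compound; growth inhibition relative to vehicle control reported.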

[3] = NCI Yeast Anticancer Drug Screen. Data for the sgs1 mgt1 strain (AID 161);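 further: 0% = growth of cultures given vehicle only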; settings: S. cerevisiae sgs1 mgt1 strain, at 50.0 µM, hits give high values
Procedure, shortened: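 Growth of a repair-deficient yeast mutant was monitored after compound treatment and expressed as inhibition relative to vehicle-treated cultures.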

[4] = NCI Yeast Anticancer Drug Screen. Data for the cln2 rad14 strain (AID 165);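 further: 0% = growth equal to vehicle treated cultures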; settings: S. cerevisiae cln2 rad14 strain, at 50.0 µM, hits give high values
Procedure, shortened: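 Readout is yeast growth inhibition versus vehicle-treated controls, using a strain with cln2 and rad14 alterations exposed to compound.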

[5] = NCI Yeast Anticancer Drug Screen. Data for the bub3 strain (AID 167); settings: S. cerevisiae bub3 mutant strain, at 50.0 µM, hits give high values
Procedure, shortened: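 Growth of a checkpoint-deficient yeast mutant is measured after compound exposure. Values represent inhibition relative to vehicle.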

[6] = NCI Yeast Anticancer Drug Screen. Data for the mlh1 rad18 strain (AID 175); settings: S. cerevisiae mlh1 rad18 strain growth inhibition; at 50.0 µM; hits give high values
Procedure, shortened: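 Genetically defined yeast (DNA repair-deficient) exposed to compounds; growth inhibition determined relative to vehicle.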

| Compound | growth inhibition [1] [%] | growth inhibition [2] [%] | growth inhibition [3] [%] | growth inhibition [4] | growth inhibition [5] | growth inhibition [6] |
| --- | --- | --- | --- | --- | --- | --- |
| CCCC(=O)OC1=CC(=O)c2ccccc2C1=O | 22.9 | 16.6 | 29.1 | 26.5% | -10.2% | 6.3% |
| CCOCC(=O)N[C@H]1CCc2cc(OC)c(OC)c(OC)c2-c2ccc(OC)c(=O)cc21 | 9.45 | -32.8 | 22.4 | -2.6% | 9.35% | 4% |
| O=C(O)C(O)c1cccc([N+](=O)[O-])c1 (stereo unspecified) | 11.1 | 11.7 | -8.8 | -7.05% | -32.2% | -12.9% |
| COc1ccc(N2C(=O)CSC2=S)cc1 | 58.6 | 0 | 24.1 | -9.15% | -4.85% | 33.1% |
| COC(=O)Nc1nc2ccccc2n1-c1ccccc1 | 18.9 | 2.85 | 10.6 | 14.2% | 16.4% | 17.5% |
| Oc1c(Br)cc(Br)cc1/C=C/NC(=S)NC1CC2CC1C1C=CCC21 (stereo unspecified) | 28.2 | 32.1 | 10.6 | -6.15% | 5.15% | 55.9% |
| Clc1ccc(SCc2csc(-c3ccc(Cl)cc3)n2)cc1 | -27.5 | -41.8 | -19.1 | -27.8% | -6.8% | -29.8% |
| CCN(CC)CCNc1ccc2ncn3c4c(OC)cccc4c(=O)c1c23 | 2.7 | -17.1 | 21.8 | 18.4% | -46.8% | 67.2% |
| O=C(O)C(c1ccccc1)C1(O)CC2CCC1C2 (stereo unspecified) | -38 | -45.5 | -36.6 | -10.7% | -56% | -54.5% |
| COc1ccc(/C=N/Nc2nc(C)c(C)s2)cc1 | 30.9 | 18.4 | 53.4 | 11.4% | 7.35% | 55.8% |
| COc1cc2c(cc1OC)C(NC(C)C)CCCC2 (stereo unspecified) | -7.6 | 9.35 | -13.8 | -23.6% | -7.7% | -6.9% |
| Cc1cc(O)c2c(c1)C(=O)C=CC2=O | 6.7 | 5.2 | 1.3 | 4.15% | 10.3% | -25.9% |
| COc1ccc(N2C(=O)C3c4[nH]c5ccccc5c4C4CCCCCCCCCCC4C3C2=O)cc1 (stereo unspecified) | 9.95 | -19.6 | -3.2 | -65.3% | -26.4% | -4.2% |
| COc1ccc(CCNC(=O)Cc2ccccc2CCO)cc1OC | 13.9 | -6.85 | -29.5 | -3.75% | -43.9% | -20.1% |
| CCOC(=O)n1cccc(C)c1=N | -10.1 | 13.7 | 18.9 | -17.2% | -8.85% | 27.1% |
| CCOC(=O)c1ccc(Cl)cc1 | -14 | -16.8 | -25.1 | -23.8% | -30.8% | -25.1% |
| C=C1c2nc3ccccc3n2C=C(c2ccc(C)cc2)N1c1ccc(OC)cc1 | -10.2 | -6.45 | -7 | 15.5% | -19% | -17.9% |
| CC1CN(CC2COc3ccccc3O2)C(C)CN1 (stereo unspecified) | 61.8 | 17.4 | 57.2 | 58.5% | 53.4% | 34.2% |
| CO/C(=N\N=C\c1ccccc1F)c1ccncc1 | -25.9 | -64.8 | -70.8 | 1.7% | -28.6% | -60.6% |
| O=C(NC1COB(c2cccc([N+](=O)[O-])c2)OC1c1ccc([N+](=O)[O-])cc1)C(Cl)Cl (stereo unspecified) | 12.8 | 27.9 | 5.65 | -23.9% | 15.7% | 63.5% |
| O=C(O)c1cc2ccccc2c(N=Nc2cc(C(F)(F)F)ccc2Cl)c1O | -12.2 | -9.65 | -4.05 | 5.4% | -6.3% | -13.1% |

| Compound | growth inhibition [1] [%] | growth inhibition [2] [%] | growth inhibition [3] [%] | growth inhibition [4] | growth inhibition [5] | growth inhibition [6] |
| --- | --- | --- | --- | --- | --- | --- |
| O=C(C[N+]12CC=C(CO)C1C(O)CC2)c1ccc(Br)cc1 (stereo unspecified) | 5.55 | -6.25 | -15.5 | -24.4% | 3.35% | -4% |
| O=CC(=O)c1ccc(Br)cc1 | 13.7 | 19.2 | 13.2 | -1.05% | -7.15% | 19.4% |
| NC(=O)NC(N)=O | 13.3 | -10.4 | -9.95 | -34.1% | 18.9% | 21.9% |
| CCCCCCC(/C=N\N=C\c1ccco1)=C\c1ccccc1 | -2.7 | 6.15 | 1.25 | 2.75% | 16.9% | -7.8% |
| CC(NC(=O)C(N)CC(=O)O)C(=O)OC12CC3CC(CC(C3)C1)C2 (stereo unspecified) | -55.5 | -62.4 | -22.6 | -0.95% | 12.7% | -10.8% |
| CC(C)C[C@H](NC(=O)[C@H](CCc1ccccc1)NC(=O)c1ccc2ccccc2n1)B(O)O | 60.8 | 64.7 | 55.5 | 73.8% (active) | 84.7% (active) | 82.5% (active) |
| CC1=CC(=O)/C(=C/N2CCNC2=S)C(=O)O1 | -24.6 | -20.6 | 1.3 | 5.65% | -31.3% | 4.7% |
| CCC(N)C(=O)NC(C(N)=O)C(C)C (stereo unspecified) (H-[Abu]-Val-NH2; configuration not given here) | 11.1 | -9.75 | -1.55 | -42.4% | -4.7% | 13.2% |
| OCCOc1ccc(C(Cc2ccccc2)N(CCO)CCO)cc1 (stereo unspecified) | -10.1 | 2.15 | 7.5 | -12.6% | 4.7% | -1.45% |
| CC1CC[N+]2(C)CCCC12 (stereo unspecified) | 1.1 | -4.4 | -5.3 | -39.3% | -23.9% | -12.4% |
| COc1ccc(C2CC(=O)Oc3ccccc3O2)cc1 (stereo unspecified) | 39 | 16.4 | 32.2 | 27.9% | 23.6% | 38.1% |
| Cc1cccc(C(=O)OC(=O)c2cccc(C)c2)c1 | -3.85 | -37 | -9.75 | -6% | -23.9% | 10.3% |
| CN(C)S(=O)(=O)c1cccc2ccccc12 | 3.35 | 7.85 | -7.35 | -6.9% | 2.45% | -8.65% |
| CCCCCCC(O)CCCCCC | 27.4 | -16.4 | 26.4 | -24.6% | 21.5% | -12.3% |
| CCCCCCCCCCCCCCOc1ccc(Sc2ccc([N+](=O)[O-])cc2)cc1 | 40.8 | -0.1 | 46 | -5% | 5.8% | 26.8% |
| Brc1ccc(-c2oc3c4ccccc4c4ccccc4c3c2-c2ccc(Br)cc2)cc1 | 32.5 | 5.35 | 17.8 | -0.95% | 2.9% | 15.2% |
| CC(C)(C)OC(=O)C1=C2C=C(O)C=CC2(C)N(Cc2ccccc2)C1=N (stereo unspecified) | -23.9 | -55.5 | -36 | -36.2% | -24.6% | -50.2% |
| CCOC(=O)c1c(C)c2c(n1C)CC/C(=C\N1CCOCC1)C2=O | 11.3 | 13.1 | 13.6 | -13.8% | 14.5% | 15.2% |
| O=C(Oc1ccc[nH]c1=O)C1CCC1 | -15.3 | 3 | -0.55 | 2.7% | 12.8% | -4.75% |
| O=C1NC(=O)C(=CN2C(=O)/C(=C/c3ccc(O)cc3)SC2=S)C(=O)N1 | -6.6 | -5.7 | 23.1 | 9.15% | 1.8% | 14.7% |

— PubChem BioAssay (NCI)
